The list is not random: actives were taken first. Their share in the collection is about 4.1%.
ssDAF-12 act – S. stercoralis DAF-12 activation, primary screen; activation, % at 6.8 µM; HEK293 ssDAF-12/GRIP1 lit1-tk-luc reporter, luminescence; % of 3 µM dafachronic acid response; 370,000 compounds, 1% hits;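 active = activation above the mean over all tested compounds plus 3 SD, cut at about 0.9% in these data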;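 note: 0% = DMSO-only wells and 100% = 3 µM delta7-dafachronic acid wells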
hgDAF12 agonist – activates the H. glycines DAF-12 receptor ligand-binding domain. HEK293 GAL4-hgDAF12 UAS-luciferase reporter, agonist luminescence; normalized to butyrate control. 370,000 compounds, 1.8% hits. AID 687014. activation, % at 6.8 µM;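 active = activation above a cutoff set at the mean of all screened compounds plus 3 SD, cut at about 10% in these data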;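 note: 0% = DMSO wells and 100% = sodium butyrate wells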
PolyA inhibitor – inhibitors of polyadenylation in S. cerevisiae; S. cerevisiae SKY197-pL101 polyadenylation reporter, beta-gal luminescence; efflux-impaired pdr1/pdr3 knockout yeast; score 100 = 6 SD above DMSO; AID 1875; 300,000 compounds, 0.02% hits; activity score, % at 12 µM;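 active = lowest replicate activity score at least 50, where 100 means six control SD above control mean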;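 note: yeast exposed to compound for 9 h at 30 °C; higher score means more reporter readthrough which indicates perturbed polyadenylation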
hcDAF12 agonist – activators of H. contortus DAF-12 nuclear receptor. HEK293 hcDAF-12 lit1-tk-luc reporter, luminescence; 0% DMSO, 100% Δ7-dafachronic acid. activation, % at 6.8 µM. 370,000 compounds, 1.4% hits. AID 652067;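 active = activation above the mean of all tested compounds plus 3 SD, cut at about 5.5% in these data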;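 note: 100% = response to 3 µM Δ7-dafachronic acid high control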
DAX1 inh-1 – DAX1 (NR0B1) inhibition, primary screen | AID 652010 | inhibition, % at 6.8 µM | HEK293T StAR-luciferase reporter, SF-1/DAX-1 repression relief | 370,000 compounds, 1.1% hits;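 active = inhibition above the mean over all tested compounds plus 3 SD, cut at about 3.6% in these data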;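 note: 0% = DAX-1 cells with DMSO and 100% = cells lacking DAX-1 with DMSO; higher inhibition means more luminescence from relief of DAX-1 repression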
DAX1 inh-2 – inhibitors of human orphan nuclear receptor DAX1 (NR0B1). P51843. HEK293 Gal4-DAX1 luciferase reporter, luminescence. inhibition, % at 6.75 µM. 340,000 compounds, 0.99% hits. AID 504766;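 active = inhibition above the mean over all tested compounds plus 3 SD, cut at about 4.2% in these data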;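 note: 0% = DAX1-transfected cells with DMSO and 100% = empty-vector control cells with DMSO; inhibition shows as a rise in luminescence from relieved DAX1 repression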
LXRb hcDAF ctr – activates human LXR-beta, counter-screen for hcDAF-12 agonists. shares compounds with hcDAF12 agonist. HEK293 Gal4-LXR tk-luc reporter, luminescence, 24 h; normalized: DMSO 0%, positive control 100%. activation, % at 6.8 µM. 3,400 tested, under 10 active;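 active = mean percent activation of the reporter above a cutoff set as the average over tested compounds plus their standard deviation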
Target sequence (P55055 whole entry, looked up, the tested form may be a part): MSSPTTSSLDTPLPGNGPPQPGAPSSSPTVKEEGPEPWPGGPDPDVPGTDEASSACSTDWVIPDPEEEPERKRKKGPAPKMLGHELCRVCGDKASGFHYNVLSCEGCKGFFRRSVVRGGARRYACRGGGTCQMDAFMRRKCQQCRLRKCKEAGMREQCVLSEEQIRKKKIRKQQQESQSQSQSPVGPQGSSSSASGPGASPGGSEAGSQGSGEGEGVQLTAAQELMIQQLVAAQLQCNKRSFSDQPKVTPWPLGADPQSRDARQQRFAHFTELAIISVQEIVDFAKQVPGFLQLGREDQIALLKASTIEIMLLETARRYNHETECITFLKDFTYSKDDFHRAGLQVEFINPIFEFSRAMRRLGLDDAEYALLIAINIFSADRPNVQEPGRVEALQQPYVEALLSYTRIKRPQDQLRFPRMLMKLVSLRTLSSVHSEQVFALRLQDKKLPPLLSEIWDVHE
hcDAF12 ag – confirmation of H. contortus DAF-12 agonists; HEK293 hcDAF-12 lit1-tk-luc reporter, luminescence; % of Δ7-dafachronic acid response; activation, % at 6.8 µM; shares compounds with hcDAF12 agonist; 3,400 compounds, 61% hits;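 active = mean activation across triplicate tests above the threshold derived from the earlier primary screen, cut at about 5.5% in these data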;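 note: 0% = DMSO only wells and 100% = 3 µM Δ7-dafachronic acid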
Starred values were filed as active, the others as inactive; u = inconclusive; x = no result given.

SMILES	ssDAF-12 act	hgDAF12 agonist	PolyA inhibitor	hcDAF12 agonist	DAX1 inh-1	DAX1 inh-2	LXRb hcDAF ctr	hcDAF12 ag
COc1ccc(CC(=O)Nc2ccc(NC(=O)c3ccccc3F)cc2)cc1	-2	1	-10	9.8*	0	0	0	0
CCC(C)NC(=O)c1cc2c(=O)[nH]c3ccc(C)cc3c2s1 (centres undefined)	-2	-1	5	-3	0	-1	x	x
O=C(/C=C/c1cnc2ccccc2n1)NC12CC3CC(CC(C3)C1)C2	0	7	-24	11*	3	1	2	10*
CCN(CC)S(=O)(=O)c1ccc(NC(=O)COC(=O)c2ccc(-n3nc(C)cc3C)cc2)cc1	-1	-3	x	-1	-1	0	x	x
COc1cc(C(=O)NCc2ccc3c(c2)OCO3)c([N+](=O)[O-])cc1OC	-1	1	-5	-1	0	3	x	x
O=C(Nc1nnc(-c2ccccc2Cl)o1)c1nc2ccccc2s1	1.2*	6	2	8.8*	1	1	0	5
O=C(COC(=O)[C@@H]1CC(O)CN1S(=O)(=O)c1ccc2c(c1)OCCO2)Nc1ccccc1F (some centres undefined)	-1	0	-25	-1	0	1	x	x
CCc1cc(C(=O)Nc2ccc(C)cc2Br)cs1	1.6*	12*	1	9.1*	3.7*	1	1	12*
O=c1c2cc(Cl)ccc2[nH]c(=S)n1Cc1cccs1	0	0	-39	6.7*	1	2	0	4
COC(=O)[C@]12C[C@H](CC(=O)NCc3cccs3)C(=O)N(Cc3ccc(Cl)cc3Cl)C1=C[C@H](C(C)C)O[C@@H]2C1CC1	-2	1	x	0	0	x	x	x
O=C(C[n+]1cc(Br)cc2ccccc21)c1ccc(Cl)cc1	0	1	-15	8.2*	0	0	0	3
Cc1ccc(NC(=O)c2ccc(OC(=O)COc3cccc(Cl)c3)cc2)cc1	0	12*	u	7.6*	3.9*	1	1	4
O=C(Nc1nnc(SCc2ccc(Cl)cc2)s1)c1ccco1	1	4	-17	6.9*	0	0	0	0
COc1ccc(OCc2cc(C(=O)NC3CCOC(C)(C)C3)no2)c2ccccc12 (centres undefined)	2.1*	6	-7	7.9*	4.1*	3	0	8.0*
CC(=O)c1c(C)nc(Nc2nc(C)c3cc(C)ccc3n2)nc1C	-2	-2	-3	0	0	-1	x	x
O=C(Nc1ccc2[nH]ncc2c1)c1ccc(F)cc1	-1	10	14	-1	3	0	x	x
CC1CCCN(C(=O)Cn2c(=O)oc3cc(S(=O)(=O)N4CCCCC4)ccc32)C1 (centres undefined)	-1	-1	x	0	2	2	x	x
c1ccc2c(c1)CCCN2Cc1nnc2n1CCCCC2	1.0*	2	9	7.7*	1	0	0	4
CCN1CCCC1CNC(=O)c1cc2cc(F)ccc2[nH]1 (centres undefined)	1.2*	4	18	11*	1	3	0	5.9*
CCCCCc1cccc2[nH]cc(-c3ccccc3)c12	0	-2	x	1	0	x	x	x
COc1ccc(N2CCN(C(=O)c3cccnc3)CC2)c([N+](=O)[O-])c1	-1	6	1	0	0	-1	x	x
O=C(CSc1n[nH]c(-c2cccnc2)n1)Nc1ccccc1C(F)(F)F	0	-1	0	-3	0	1	x	x
Cc1ccccc1C(=O)NC(=S)Nc1ccccc1N1CCCC1	-1	0	-26	1	0	0	x	x
CCCCON1C(=O)c2cccc3cccc(c23)C1=O	0	3	-2	9.6*	0	0	0	7.4*
CC(C)=N/N=C(/c1ccc([N+](=O)[O-])cc1)C12CN3CN(CN(C3)C1)C2	-1	-1	-13	6.9*	0	0	0	0
SMILES	ssDAF-12 act	hgDAF12 agonist	PolyA inhibitor	hcDAF12 agonist	DAX1 inh-1	DAX1 inh-2	LXRb hcDAF ctr	hcDAF12 ag
Cc1ccc(NC(=O)c2c(Cl)nc3ccccn23)cc1	1.1*	13*	-29	12*	3	3	1	10*
NC(=O)c1ccc(-c2ccc(Br)cc2)o1	-1	4	-2	-1	0	-1	x	x
CC(C)Cn1nc(NC(=O)c2ccco2)c2cc3ccccc3nc21	-2	2	-37	-2	0	-1	x	x
COc1cccc(-n2c(SCC(=O)N3CCCCC3)nc3c([nH]c4ccccc43)c2=O)c1	0	2	7	7.0*	1	0	0	4
Cc1ccc(CN(C(=O)c2cc3ccccc3oc2=O)C2CCS(=O)(=O)C2)cc1 (centres undefined)	0	7	10	2	1	1	x	x
CCS(=O)(=O)Nc1ccc(-c2nc3cccnc3s2)cc1	1	11*	12	6.9*	3	1	2	7.7*
CN(C)/C=N/c1nc2ccc3c(c2s1)CCCC3	0	11*	-25	6.7*	3	3	1	6.4*
CC(=O)Oc1ccc(C(=O)[C@H]2[C@H]3C(=O)N(c4ccccc4)C(=O)[C@H]3[C@@H]3C=CC=NN32)cc1	0	2	2	8.1*	0	3	0	5
CC(C)(C)C(=O)CN1C(=O)NC2(CCOc3ccccc32)C1=O (centres undefined)	0	5	0	8.0*	3.7*	1	0	4
O=C(O)CNC(=O)c1ccccc1NC(=O)c1ccco1	-1	0	x	2	0	0	x	x
CCc1ccc2oc(-c3cc(N)ccc3O)nc2c1	0	8	28	8.3*	2	-2	1	7.7*
COc1ccc(C(=O)N(C)[C@H]2C[C@H]3c4[nH]c5c(-c6ccccc6)cccc5c4CCN3C(=O)[C@H]2[C@H](C)O)cc1	-1	-4	x	1	0	x	x	x
CCOc1[nH]n(-c2ccccc2)c(=O)c1C=Nc1ccc(C(=O)OC)cc1	-1	3	3	7.6*	0	1	0	-1
Nc1ccccc1-n1cccc1	1.6*	7	27	15*	0	x	0	5
COc1ccc2c(C(=O)CN3CCSCC3)c[nH]c2c1	0	3	-8	6.6*	1	0	0	4
